TDP1 block – blocks human tyrosyl-DNA phosphodiesterase 1. hit rate 0.28% among 350,000. AID 485290. Q9NUW8. recombinant TDP1, AlphaScreen DNA substrate cleavage. Potency, µM (highest dose often 130 µM), usual class: inhibitors; also: nearly all actives have a fitted effect of over 40% in size
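Recombinant E. coli-expressed Tdp1 (1 nM) preincubated with compound 15 min at RT, then 5'-biotin/3'-phosphotyrosine-FITC DNA substrate (15 nM) added for 5 min. AlphaScreen beads (10 ug/ml) added, 10 min RT; tyrosine-FITC cleavage read as signal loss.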
RECQ1 inh-1 – RECQ1 (human) helicase inhibition | P46063 | RECQ1 DNA unwinding, red fluorescence kinetic read | Potency, µM (series often up to 57.3 µM), hits mostly inhibitors | hit rate 0.54% among 240,000 | AID 2549; also: nearly all actives have a fitted effect of over 30% in size
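50 nM RECQ1T1 preincubated 15 min with compound in Tris pH 8.0 buffer with MgCl2, DTT, Tween-20 and 2.5 ug/ml poly(dI-dC); started with 200 nM TAMRA/BHQ-2 forked duplex and 2 mM ATP. Unwinding read as fluorescence (525/598 nm), two reads 2 h apart.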
BLM helicase inh – blocks DNA unwinding by human BLM helicase. recombinant BLM DNA unwinding, fluorescence dequenching. Potency, µM (series often up to 56.1 µM), hits mostly inhibitors. hit rate 0.2% among 350,000. P54132; also: nearly all actives have a fitted effect of over 35% in size
Target sequence (P54132 whole entry, looked up): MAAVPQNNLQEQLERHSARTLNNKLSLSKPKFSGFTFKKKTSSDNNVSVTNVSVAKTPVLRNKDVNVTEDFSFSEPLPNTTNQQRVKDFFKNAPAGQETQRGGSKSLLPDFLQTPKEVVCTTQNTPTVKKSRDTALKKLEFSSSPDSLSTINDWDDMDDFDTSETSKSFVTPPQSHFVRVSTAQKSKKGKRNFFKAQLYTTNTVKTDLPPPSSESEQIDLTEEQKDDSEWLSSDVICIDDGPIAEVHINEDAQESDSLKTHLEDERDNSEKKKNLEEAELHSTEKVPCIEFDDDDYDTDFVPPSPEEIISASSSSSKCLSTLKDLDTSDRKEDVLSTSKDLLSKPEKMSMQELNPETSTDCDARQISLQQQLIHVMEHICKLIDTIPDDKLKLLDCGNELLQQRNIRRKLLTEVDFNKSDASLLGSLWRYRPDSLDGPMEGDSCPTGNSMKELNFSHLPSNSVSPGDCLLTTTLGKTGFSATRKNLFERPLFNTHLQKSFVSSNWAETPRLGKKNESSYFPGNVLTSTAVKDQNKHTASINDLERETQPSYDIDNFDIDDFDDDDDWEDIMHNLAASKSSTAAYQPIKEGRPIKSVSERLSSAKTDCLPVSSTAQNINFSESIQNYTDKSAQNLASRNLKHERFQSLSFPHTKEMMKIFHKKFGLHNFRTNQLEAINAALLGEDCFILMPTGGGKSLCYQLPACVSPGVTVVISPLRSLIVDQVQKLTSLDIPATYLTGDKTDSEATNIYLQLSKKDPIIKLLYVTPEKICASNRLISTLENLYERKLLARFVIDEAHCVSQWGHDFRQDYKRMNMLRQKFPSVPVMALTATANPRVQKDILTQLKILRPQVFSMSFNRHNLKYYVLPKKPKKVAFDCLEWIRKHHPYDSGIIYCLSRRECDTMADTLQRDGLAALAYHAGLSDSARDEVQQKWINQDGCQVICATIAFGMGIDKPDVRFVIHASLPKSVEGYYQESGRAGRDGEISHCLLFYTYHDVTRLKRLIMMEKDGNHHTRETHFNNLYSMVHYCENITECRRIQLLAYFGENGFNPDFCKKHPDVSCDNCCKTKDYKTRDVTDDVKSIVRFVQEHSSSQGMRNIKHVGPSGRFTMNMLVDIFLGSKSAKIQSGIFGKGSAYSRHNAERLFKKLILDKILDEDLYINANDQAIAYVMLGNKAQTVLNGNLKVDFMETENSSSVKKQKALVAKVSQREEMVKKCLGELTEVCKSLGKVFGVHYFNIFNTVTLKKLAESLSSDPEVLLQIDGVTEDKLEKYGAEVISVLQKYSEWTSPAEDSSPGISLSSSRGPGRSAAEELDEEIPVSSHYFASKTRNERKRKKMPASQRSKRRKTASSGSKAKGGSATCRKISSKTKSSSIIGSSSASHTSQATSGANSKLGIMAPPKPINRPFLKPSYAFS
APEX1 inh – blocks human APE1 abasic DNA cleavage. P27695. recombinant APE1, TAMRA/BHQ-2 abasic DNA cleavage fluorescence. Potency, µM (titrated, usually from 65.8 µM), usual class: inhibitors. hit rate 0.35% among 350,000. AID 2517; also: nearly all actives have a fitted effect of over 55% in size
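Substrate: short duplex with […] THF abasic site, 5'-TAMRA and 3'-BHQ-2, 50 nM final. APE1 at 0.75 nM, preincubated 15 min RT with compound. Fluorescence increase from first to third read measured activity.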
FEN1 inhibitor – inhibitors of human flap endonuclease 1. Potency, µM (series often up to 114 µM), hits mostly inhibitors. hit rate 0.35% among 390,000. AID 588795. Recombinant FEN1 flap cleavage, fluorescence, 15 min. P39748; also: nearly all actives have a fitted effect of over 65% in size
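Nuclease activity of 10 nM FEN1 was measured after 15 min of room-temperature exposure to titrated compounds, by adding 50 nM flap substrate and reading plates at 0 and 15 min.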
RECQ1 inh conf – confirmation of human RECQ1 helicase inhibitors | shares compounds with RECQ1 inh-1 | RECQ1 helicase DNA unwinding, fluorescence | Potency, µM (highest dose often 229 µM), actives largely listed as inhibitors | hit rate 28% among 610; also: nearly all actives have a fitted effect of over 45% in size
ADP FP counter – ADP displacement flagged in RECQ1 inhibitor counter-screen; shares compounds with RECQ1 inh-1; Potency, µM (highest dose often 228 µM), most hits filed as inhibitors; ADP fluorescence polarization displacement counterscreen; hit rate 27% among 530; also: nearly all actives have a fitted effect of over 45% in size
RECQ1 inh-2 – blocks human RECQ1 DNA unwinding | shares compounds with RECQ1 inh-1 | recombinant RECQ1 DNA unwinding, red fluorescence | Potency, µM (top dose mostly 119 µM), usual class: inhibitors | hit rate 15% among 1,100 | AID 504841; also: nearly all actives have a fitted effect of over 50% in size
Numbers stand for hits; 0 = inactive; ? = inconclusive; - = no result shown; [ ] = dose if it differs, or a comment. In the library only some 0.92% were active in any assay of this set; here they are far more common. Calls follow the shape of the dose curve; as a rule, active = well fitted curve in the direction sought with a large enough effect; inconclusive = small, poorly fitted or top-dose-only effect, or another doubt; inactive = no such curve, though single readings can be large; an effect the other way counts as inactive or inconclusive.

SMILES | TDP1 block | RECQ1 inh-1 | BLM helicase inh | APEX1 inh | FEN1 inhibitor | RECQ1 inh-2 | others
COc1ccc(C2=Nn3c(nnc3-c3ccccc3OC)SC2)c(OC)c1 | 0 | 0 | 0 | 0 | - | -
C[n+]1cccc2c(Br)ccc([O-])c21 | 0 | 32µM | 20µM | 0 | 0 | 0
COC(=O)C1=C(C)N(c2cccc3ccccc23)C(=O)C1 | 0 | ? | 0 | 0 | 0 | 0
O=C(CSc1nc2ccccc2n1CC(=O)Nc1ccc(F)cc1F)Nc1ccc(F)cc1 | 0 | - | 0 | - | 0 | -
Oc1ccccc1C1C=C(c2ccc3c(c2)OCO3)NC(c2cccc(Cl)c2)N1 (configuration not stated) | 0 | - | - | - | 0 | -
CN(C)C(=S)SC(=S)N(C)C | 0 | 0 | 0 | 0 | - | -
Cn1c(-c2ccc(C#N)cc2)c(C#Cc2ccccc2)c2ccccc21 | - | - | - | - | 0 | -
CC(C)(C)n1ncc2c(=O)n(Cc3c(F)ccc(F)c3Cl)cnc21 | - | - | - | 0 | 0 | -
Cc1cnc(CNc2ncnc3ccc(-c4ccc5c(c4)OCO5)cc23)cn1 | - | 20µM | 0 | 0 | - | ?
O=C1NC(=Nc2ccc(O)cc2)S/C1=C\C=C\c1ccco1 | 0 | ? | 0 | ? | 0 | ?
CCN1/C(=C/c2ccc3cc(C)cc(C)c3[n+]2CC)Sc2cc(C)ccc21 | 0 | ? | ? | 0 | ? | -
C=CCSc1nc(=O)n2ccc(C)cc2n1 | 0 | 1.6µM | 0 | 0 | 0 | 0 | RECQ1 inh conf=0;ADP FP counter=0
Cc1oc(-c2ccc(Cl)cc2)cc1-c1nn2c(-c3ccoc3C)nnc2s1 | - | 14µM | 10µM | ? | 0 | - | RECQ1 inh conf=35µM;ADP FP counter=0
COc1ccccc1NS(=O)(=O)c1ccc(NC(=O)Cc2cccs2)cc1 | 0 | 0 | 0 | 0 | 0 | -
CC(C)(C)OC(=O)C[C@H]1C/C=C\C[C@H](CC(=O)N[C@H](CO)Cc2ccccc2)C(=O)N[C@H](C(C)(C)C)COC1=O | 0 | - | - | 0 | 0 | -
Cc1cc(C)cc(NC(=O)c2nnn(Cc3cc(C)ccc3C)c2N)c1 | 0 | 1.8µM | 0 | 0 | ? | 0 | RECQ1 inh conf=?;ADP FP counter=?
O=C(c1ccccc1)c1ccc(OCCOCCN2CCN(Cc3ccccc3)CC2)cc1 | 0 | ? | 0 | 0 | 0 | 0
COC(=O)c1c(NC(=O)Cc2ccccc2)sc2c1C(C(=O)OC)CC2 (configuration not stated) | 0 | 0 | 0 | 0 | 0 | -
C/C(CC(=O)N1CCN(C=O)CC1)=N\NC(=O)c1ccc([N+](=O)[O-])cc1 | 0 | 0 | 0 | 0 | 0 | -
O=C(CCCC(=O)c1ccccc1)NCCc1ccccc1 | - | - | 0 | 0 | 0 | -
CN(C)c1ccc(/C=C/c2ccc3ccccc3[n+]2[O-])cc1 | - | - | - | - | 0 | -
COC(=O)c1ccc(CSc2nc3c([nH]c4ccccc43)c(=O)n2-c2ccc(Cl)cc2)o1 | 0 | - | 0 | - | 0 | -
Cc1c(-c2nnc(SCC(=O)Nc3ccc(Br)cc3)o2)nnn1-c1ccc(F)cc1 | 0 | - | 0 | - | 0 | -
C(#Cc1ccccc1)C[N+]1(CC#Cc2ccccc2)CCCC1 | 0 | 0 | 0 | 0 | 0 | -
O=C(C1CCCN(S(=O)(=O)c2ccc(Br)s2)C1)N1CCN(c2ccc(F)cc2)CC1 (configuration not stated) | 0 | - | 0 | - | 0 | -
N#Cc1ccc(Nc2nn3c(=O)c4ccccc4nc3s2)cc1 | - | - | - | 0 | - | -
CC1CCN(C(=O)c2ccccc2NC(=O)c2nsc3ccccc23)CC1 | 0 | - | 0 | - | 0 | -
N/C(=N\OC(=O)CCCc1ccccc1)c1cccnc1 | 0 | 0 | 0 | 0 | 0 | -

Screening results as filed in PubChem BioAssay.
